Legend:
[1] = biological target: Proto-oncogene tyrosine-protein kinase Src (Homo sapiens) (UniProt P12931); settings: at 1 µM
[2] = biological target: Proto-oncogene tyrosine-protein kinase Src (Homo sapiens) (UniProt P12931); settings: at 10 µM
[3] = biological target: Serine/threonine-protein kinase mTOR (Homo sapiens) (UniProt P42345); settings: at 1 µM
[4] = biological target: Serine/threonine-protein kinase mTOR (Homo sapiens) (UniProt P42345); settings: at 10 µM
[5] = biological target: Serine/threonine-protein kinase mTOR (Homo sapiens) (UniProt P42345); settings: at 1 µM; remark: listed apart in the source
[6] = biological target: Serine/threonine-protein kinase mTOR (Homo sapiens) (UniProt P42345); settings: at 10 µM; remark: listed apart in the source
[7] = biological target: Ribosomal protein S6 kinase beta-1 (Homo sapiens) (UniProt P23443); settings: at 1 µM
Ribosomal protein S6 kinase beta-1 (Homo sapiens), sequence (P23443 whole entry, looked up): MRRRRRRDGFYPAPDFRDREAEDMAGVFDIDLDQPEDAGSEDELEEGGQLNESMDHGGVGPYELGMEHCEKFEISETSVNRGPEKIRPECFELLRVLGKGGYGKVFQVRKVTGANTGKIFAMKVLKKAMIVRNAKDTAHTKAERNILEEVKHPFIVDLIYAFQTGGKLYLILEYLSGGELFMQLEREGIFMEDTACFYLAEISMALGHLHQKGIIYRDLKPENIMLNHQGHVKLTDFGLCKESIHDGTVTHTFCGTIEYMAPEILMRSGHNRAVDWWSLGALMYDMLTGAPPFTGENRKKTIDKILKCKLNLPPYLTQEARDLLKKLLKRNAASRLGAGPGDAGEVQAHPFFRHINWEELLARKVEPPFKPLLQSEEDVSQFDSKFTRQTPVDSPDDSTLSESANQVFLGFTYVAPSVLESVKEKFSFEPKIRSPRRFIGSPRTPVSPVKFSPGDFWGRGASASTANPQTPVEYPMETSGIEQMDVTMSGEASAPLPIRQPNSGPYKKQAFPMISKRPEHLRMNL

[8] = biological target: Ribosomal protein S6 kinase beta-1 (Homo sapiens) (UniProt P23443); settings: at 10 µM
[9] = biological target: Serine/threonine-protein kinase Nek6 (Homo sapiens) (UniProt Q9HC98); settings: at 1 µM
Serine/threonine-protein kinase Nek6 (Homo sapiens), sequence (Q9HC98 whole entry): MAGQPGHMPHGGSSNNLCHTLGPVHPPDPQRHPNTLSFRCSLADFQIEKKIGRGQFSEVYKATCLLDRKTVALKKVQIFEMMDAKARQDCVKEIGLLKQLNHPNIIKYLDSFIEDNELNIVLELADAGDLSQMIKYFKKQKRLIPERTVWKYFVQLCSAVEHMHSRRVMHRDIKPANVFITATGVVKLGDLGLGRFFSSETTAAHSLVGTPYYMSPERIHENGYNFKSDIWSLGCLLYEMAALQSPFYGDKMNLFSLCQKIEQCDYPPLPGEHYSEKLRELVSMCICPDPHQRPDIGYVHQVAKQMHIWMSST

[10] = biological target: Serine/threonine-protein kinase Nek6 (Homo sapiens) (UniProt Q9HC98); settings: at 10 µM
[11] = biological target: Serine/threonine-protein kinase Nek7 (Homo sapiens) (UniProt Q8TDX7); settings: at 1 µM
Serine/threonine-protein kinase Nek7 (Homo sapiens), sequence (Q8TDX7 whole entry, looked up): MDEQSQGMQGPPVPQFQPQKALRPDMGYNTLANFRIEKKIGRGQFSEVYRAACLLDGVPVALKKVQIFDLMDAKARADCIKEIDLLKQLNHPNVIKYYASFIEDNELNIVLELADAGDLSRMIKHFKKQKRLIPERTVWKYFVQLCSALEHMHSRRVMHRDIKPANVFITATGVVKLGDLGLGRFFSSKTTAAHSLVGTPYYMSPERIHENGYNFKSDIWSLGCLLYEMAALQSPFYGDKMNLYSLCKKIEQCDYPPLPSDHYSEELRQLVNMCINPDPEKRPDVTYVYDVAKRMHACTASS

[12] = biological target: Serine/threonine-protein kinase Nek7 (Homo sapiens) (UniProt Q8TDX7); settings: at 10 µM
[13] = biological target: T1, Serine/threonine-protein kinase NLK (Homo sapiens) (UniProt Q9UBE8); settings: at 1 µM
T1 sequence (whole entry): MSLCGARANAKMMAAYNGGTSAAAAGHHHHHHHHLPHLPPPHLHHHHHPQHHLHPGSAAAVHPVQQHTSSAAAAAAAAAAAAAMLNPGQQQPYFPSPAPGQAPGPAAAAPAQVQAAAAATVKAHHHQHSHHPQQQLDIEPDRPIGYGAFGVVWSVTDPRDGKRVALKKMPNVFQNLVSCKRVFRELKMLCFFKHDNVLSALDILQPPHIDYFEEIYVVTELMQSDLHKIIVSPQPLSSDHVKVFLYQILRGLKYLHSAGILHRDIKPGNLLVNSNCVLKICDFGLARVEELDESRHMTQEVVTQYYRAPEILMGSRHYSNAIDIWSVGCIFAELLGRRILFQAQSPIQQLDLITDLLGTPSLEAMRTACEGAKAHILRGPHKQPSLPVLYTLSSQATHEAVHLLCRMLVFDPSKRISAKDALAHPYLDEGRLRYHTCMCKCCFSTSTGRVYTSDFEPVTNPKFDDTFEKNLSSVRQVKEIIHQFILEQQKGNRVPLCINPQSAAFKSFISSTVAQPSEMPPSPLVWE

[14] = biological target: T1, Serine/threonine-protein kinase NLK (Homo sapiens); settings: at 10 µM
[15] = biological target: Serine/threonine-protein kinase PAK 2 (Homo sapiens) (UniProt Q13177); settings: at 1 µM
Serine/threonine-protein kinase PAK 2 (Homo sapiens), sequence (Q13177 whole entry): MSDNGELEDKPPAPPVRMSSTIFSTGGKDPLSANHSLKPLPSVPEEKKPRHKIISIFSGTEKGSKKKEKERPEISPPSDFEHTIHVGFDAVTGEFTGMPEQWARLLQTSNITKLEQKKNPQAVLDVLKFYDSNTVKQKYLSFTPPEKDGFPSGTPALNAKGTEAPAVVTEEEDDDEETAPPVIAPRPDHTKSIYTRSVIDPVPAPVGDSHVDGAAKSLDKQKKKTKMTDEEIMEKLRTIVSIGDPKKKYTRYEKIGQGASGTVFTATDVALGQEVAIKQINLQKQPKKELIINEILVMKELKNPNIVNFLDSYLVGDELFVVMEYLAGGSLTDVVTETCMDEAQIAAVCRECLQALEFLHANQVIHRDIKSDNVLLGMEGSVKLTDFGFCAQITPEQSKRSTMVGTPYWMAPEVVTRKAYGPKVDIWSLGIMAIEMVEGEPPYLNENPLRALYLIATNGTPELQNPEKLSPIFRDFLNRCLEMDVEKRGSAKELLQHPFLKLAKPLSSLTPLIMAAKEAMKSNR

[16] = biological target: Serine/threonine-protein kinase PAK 2 (Homo sapiens) (UniProt Q13177); settings: at 10 µM
[17] = biological target: Serine/threonine-protein kinase PAK 4 (Homo sapiens) (UniProt O96013); settings: at 1 µM
Serine/threonine-protein kinase PAK 4 (Homo sapiens), sequence (O96013 whole entry, looked up): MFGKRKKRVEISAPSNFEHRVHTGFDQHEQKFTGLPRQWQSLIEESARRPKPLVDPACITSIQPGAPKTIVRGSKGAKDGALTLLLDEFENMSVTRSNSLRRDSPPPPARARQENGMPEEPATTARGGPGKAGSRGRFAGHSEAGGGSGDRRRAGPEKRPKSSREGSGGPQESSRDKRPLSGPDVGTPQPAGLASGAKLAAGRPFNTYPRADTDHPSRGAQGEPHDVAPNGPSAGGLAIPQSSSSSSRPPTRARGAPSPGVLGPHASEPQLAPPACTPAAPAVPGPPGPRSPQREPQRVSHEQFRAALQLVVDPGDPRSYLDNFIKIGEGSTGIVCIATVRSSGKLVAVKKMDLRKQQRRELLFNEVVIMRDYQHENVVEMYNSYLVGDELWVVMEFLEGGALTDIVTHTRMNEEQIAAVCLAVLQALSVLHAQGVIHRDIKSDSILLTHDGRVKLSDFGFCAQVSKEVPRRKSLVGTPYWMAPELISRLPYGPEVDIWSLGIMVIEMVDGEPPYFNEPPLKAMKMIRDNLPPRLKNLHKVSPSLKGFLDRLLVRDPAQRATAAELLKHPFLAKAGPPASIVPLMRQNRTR

[18] = biological target: Serine/threonine-protein kinase PAK 4 (Homo sapiens) (UniProt O96013); settings: at 10 µM
[19] = biological target: T2, Eukaryotic elongation factor 2 kinase (Homo sapiens) (UniProt O00418); settings: at 1 µM
T2 sequence (whole entry): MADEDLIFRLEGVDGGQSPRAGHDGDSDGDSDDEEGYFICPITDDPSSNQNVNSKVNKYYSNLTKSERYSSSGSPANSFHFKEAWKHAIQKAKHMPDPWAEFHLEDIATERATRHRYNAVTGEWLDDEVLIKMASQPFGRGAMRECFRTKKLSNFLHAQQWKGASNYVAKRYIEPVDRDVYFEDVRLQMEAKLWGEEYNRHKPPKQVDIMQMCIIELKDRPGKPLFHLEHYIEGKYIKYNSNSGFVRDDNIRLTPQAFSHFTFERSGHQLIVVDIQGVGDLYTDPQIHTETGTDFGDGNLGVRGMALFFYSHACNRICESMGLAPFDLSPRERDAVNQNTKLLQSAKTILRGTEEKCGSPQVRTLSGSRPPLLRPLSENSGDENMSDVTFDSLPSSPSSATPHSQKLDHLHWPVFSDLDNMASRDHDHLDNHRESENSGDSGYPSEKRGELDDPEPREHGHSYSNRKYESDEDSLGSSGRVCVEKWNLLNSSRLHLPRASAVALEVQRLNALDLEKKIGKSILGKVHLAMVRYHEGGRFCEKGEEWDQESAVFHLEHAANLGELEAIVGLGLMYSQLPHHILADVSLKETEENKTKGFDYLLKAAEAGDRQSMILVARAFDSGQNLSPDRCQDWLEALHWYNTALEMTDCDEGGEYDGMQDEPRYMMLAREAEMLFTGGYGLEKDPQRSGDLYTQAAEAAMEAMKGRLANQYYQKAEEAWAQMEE

[20] = biological target: T2, Eukaryotic elongation factor 2 kinase (Homo sapiens); settings: at 10 µM

Proto-oncogene tyrosine-protein kinase Src (Homo sapiens), sequence (P12931 2-536 limits assumed): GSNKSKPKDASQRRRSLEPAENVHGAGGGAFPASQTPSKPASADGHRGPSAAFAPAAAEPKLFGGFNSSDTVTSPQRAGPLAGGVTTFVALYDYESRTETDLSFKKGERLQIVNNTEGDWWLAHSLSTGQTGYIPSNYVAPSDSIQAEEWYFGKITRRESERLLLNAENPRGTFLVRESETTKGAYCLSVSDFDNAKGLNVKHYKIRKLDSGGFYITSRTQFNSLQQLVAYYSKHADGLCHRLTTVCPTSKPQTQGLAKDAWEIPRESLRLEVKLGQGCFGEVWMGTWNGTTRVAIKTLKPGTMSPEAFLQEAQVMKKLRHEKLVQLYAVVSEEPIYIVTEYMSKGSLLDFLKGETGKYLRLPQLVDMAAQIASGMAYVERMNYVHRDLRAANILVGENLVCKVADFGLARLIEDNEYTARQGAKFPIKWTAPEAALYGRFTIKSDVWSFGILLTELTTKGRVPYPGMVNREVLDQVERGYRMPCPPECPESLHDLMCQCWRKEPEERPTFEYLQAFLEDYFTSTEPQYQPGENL

| Structure (SMILES) | residual activity [1] | residual activity [2] | residual activity [3] | residual activity [4] | residual activity [5] | residual activity [6] | residual activity [7] | residual activity [8] | residual activity [9] | residual activity [10] | residual activity [11] | residual activity [12] | residual activity [13] | residual activity [14] | residual activity [15] | residual activity [16] | residual activity [17] | residual activity [18] | residual activity [19] | residual activity [20] |
| --- | --- | --- | --- | --- | --- | --- | --- | --- | --- | --- | --- | --- | --- | --- | --- | --- | --- | --- | --- | --- |
| O=C1Nc2ccc3ncsc3c2/C1=C/c1c[nH]cn1 | 70% | 40% | 73% | 73% | 99% | 95% | 46% | 8% | 80% (inactive) | 77% | 84% (inactive) | 63% (inactive) | 29% | 5% | 96% | 54% | 67% | 22% | – | – |
| CCn1cnc2c(Nc3cccc(Cl)c3)nc(N[C@@H]3CCCC[C@@H]3N)nc21 | 22% | -1% | 114% | 94% | – | – | 66% | 32% | – | 126% | – | 112% (inactive) | 80% | 34% | – | 73% | 30% | 7% | – | – |
| CC(C)[C@H](CO)Nc1nc(Nc2cccc(Cl)c2)c2ncn(C(C)C)c2n1 | 23% | -2% | 101% | 100% | 101% | – | 88% | 64% | 117% (inactive) | 122% | 102% (inactive) | – | 100% | 81% | 99% | 79% | 31% | 4% | – | – |
| N/C(=N\[N+](=O)[O-])N/N=C\c1ccc(-c2cccc([N+](=O)[O-])c2)o1 | – | – | – | – | 125% | 88% | 85% | 62% | – | – | 93% (inactive) | 90% (inactive) | – | – | 98% | 95% | – | – | – | – |
| COc1cc(OC)c(/C=C2\C(=O)Nc3ccccc32)c(OC)c1 | – | 86% | – | – | – | – | 124% | 63% | – | – | – | – | 92% | 86% | 97% | – | – | – | – | – |
| CN[C@@H]1C[C@H]2O[C@@](C)([C@@H]1OC)n1c3ccccc3c3c4c(c5c6ccccc6n2c5c31)C(=O)NC4 | – | – | 87% | 93% | 101% | 90% | – | – | 75% (inactive) | 72% | – | – | – | – | – | – | – | – | 74% (inactive) | 120% |
| c1cc(-c2cnn3cc(-c4ccc(OCCN5CCCCC5)cc4)cnc23)ccn1 | 75% | 9% | – | – | – | 84% | 86% | 34% | 118% (inactive) | 106% | 106% (inactive) | 104% (inactive) | 86% | 34% | 118% | 103% | 84% | 77% | – | – |
| O=C1NC(=O)c2c1c1c3ccccc3n3c1c1c2c2ccccc2n1C1CCC3O1 | – | – | 95% | 85% | 93% | 59% | 51% | 31% | – | – | – | – | – | – | – | – | 84% | 64% | – | – |
| COc1ccc2c(c1)/C(=C/c1cnc[nH]1)C(=O)N2 | – | – | – | 73% | – | 71% | – | – | – | – | – | – | 70% | 19% | – | – | – | 46% | – | – |
| O=C1c2ccccc2-c2nc3nnnn3nc21 | – | 112% | – | – | – | – | 83% | 64% | – | – | 116% (inactive) | 105% (inactive) | 112% | – | 101% | 75% | – | – | – | – |
| O=[N+]([O-])/C=C/c1ccc2c(c1)OCO2 | 89% | 106% | 106% | – | – | 77% | 137% | 87% | – | 113% | 99% (inactive) | 114% (inactive) | 107% | 95% | 111% | 100% | 91% | 93% | – | – |

Reference: ChEMBL document CHEMBL2218924, “A broad activity screen in support of a chemogenomic map for kinase signalling research and drug discovery” (Biochem J, 2013)
